Out of some 220,000 compounds screened, about 8,200 (3.7%) were called active. This is one part of a sample in which actives are shown more often than they occur. A number with no mark means an inactive call.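 The calls were made as follows: active = compounds that reduced the stress-induced luciferase reporter signal by more than about 70% of percent inhibition (limit read from the data); inactive = the rest.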
Test: blockers of ER-stress CHOP reporter expression – cell-based, unfolded protein response, luciferase reporter, primary screen (AID 2732);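 also: 0% = tunicamycin plus vehicle and 100% = wells without tunicamycin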
Conditions: CHO-K1 CHOP-promoter luciferase, tunicamycin-induced, 15-18 h; at 10 µM; stronger effect = higher value

Row | Structure (SMILES) | inhibition
1 | CN(C)CC1Oc2ccccc2OC1(O)c1ccccc1 (stereo not given) | 88.8% (active)
2 | CCN1c2nc3c(C)cccn3c(=O)c2CC2(C(=O)N(C)C(=O)N(C)C2=O)C1C (stereo not given) | 6.18%
3 | CC(=O)c1c(O)c(C)c(O)c(Cc2c(O)c3c(c(C(=O)/C=C/c4ccccc4)c2O)OC(C)(C)C=C3)c1O | -9.85%
4 | CCC(=O)CC(c1ccc([N+](=O)[O-])cc1)c1c(O)c2ccccc2oc1=O (stereo not given) | -16.6%
5 | O=C(CSC1c2ccccc2-c2ccccc21)N/N=C/c1ccccc1 | 97.3% (active)
6 | CC(=O)N1CN2CN(C(C)=O)CC(C(=O)c3ccc(Br)cc3)(C2)C1 | 5.64%
7 | C=CCN1CCC2(C)c3cc(O)ccc3CC1[C@@H]2C (stereo not given in full) | 9.89%
8 | O=c1[nH]c(=O)n(CCc2ccc(F)cc2)c(O)c1/C=N/N1CCCCC1 | 3.76%
9 | COc1ccc(NC(=O)N2CCC3(CC2)OCCO3)c(OC)c1 | 18.7%
10 | CN1CCN(C(=S)SCC(=O)Nc2ccc(Cl)cc2C(=O)c2ccccc2)CC1 | 35%
11 | COc1ccc(NC(=O)c2cn(CCC#N)nc2-c2ccc([N+](=O)[O-])cc2)cc1 | -2.78%
12 | Cc1ccc(-n2c(-c3ccc([N+](=O)[O-])cc3)nc3ccccc3c2=O)cc1 | -10.7%
13 | CCCCCn1c(=O)c(C(=O)Nc2c(C)n(C)n(-c3ccccc3)c2=O)c(O)c2ccccc21 | 89.7% (active)
14 | O=c1[nH]c(=O)n(CCc2ccccc2)c(O)c1/C=N/N1CCOCC1 | -18.4%
15 | CCN1CCN(c2ccc([N+](=O)[O-])cc2C#N)CC1 | 8.37%
16 | Cc1ccnc(-n2c(C)cc(/C=C3\C(=O)NC(=S)N(C)C3=O)c2C)c1 | -16.7%
17 | Cn1c(O)c(C(=Nc2ccc(F)cc2)c2ccccc2)c(=O)n(C)c1=O | 2.66%
18 | CCC(=NCCCO)c1c(O)n(-c2ccc(OC)cc2)c(=O)[nH]c1=O | 14.6%
19 | O=C1NC(=O)N(Cc2ccco2)C(=O)/C1=C\c1ccc(-c2ccc(F)cc2)o1 | 4.85%
20 | CCCCC(=O)N/N=C/c1c(O)n(-c2ccccc2)c(=O)[nH]c1=O | -1.28%
21 | CCCCCCCCCCCCn1ccc(=N)cc1 | 90.9% (active)
22 | O=C1NC(=O)N(CCc2ccc(F)cc2)C(=O)/C1=C/C=C/c1ccccc1 | 79.8% (active)
23 | Cc1ccc(CN2CCCC(C(=O)c3ccc4c(c3)OCO4)C2)cc1C (stereo not given) | -2.37%

Row | Structure (SMILES) | inhibition
24 | CN(C)c1ccc(/C=C2\CC3C4CC=C5CC(O)CCC5(C)C4CCC3(C)C2=O)cc1 (stereo not given) | 96% (active)
25 | COC(=O)N(c1ccc(OC)cc1)P1(=S)OCCC(C)O1 (stereo not given) | -1.61%
26 | CCCCCCN=C(CC)c1c(O)n(CCCC)c(=O)[nH]c1=O | 106% (active)
27 | O=C(CCNS(=O)(=O)c1ccccc1)Nc1ccc(Cl)cc1C(=O)c1ccccc1 | -12.3%
28 | CC(c1ccccc1)(c1ccccc1)c1ccncc1 | 34.4%
29 | CCOP(=O)(OCC)C(O)c1ccc(OC)cc1OC (stereo not given) | 1.95%
30 | CCCCn1c(O)c(C(CC)=NCc2ccco2)c(=O)[nH]c1=O | 6.6%
31 | COc1ccc(CN2C(=O)NC(=O)/C(=C\c3ccc(OC)c(OC)c3OC)C2=O)cc1 | -5.09%
32 | COc1cc(C(c2c(O)c3ccccc3oc2=O)c2c(C)n(C)n(-c3ccccc3)c2=O)ccc1O (stereo not given) | 8.54%
33 | CCCCCn1c(=O)c(C(=O)NCc2ccccn2)c(O)c2ccccc21 | 40.5%
34 | CC(=C1C(=O)c2ccccc2C1=O)N1CCN(CCN=Cc2c(O)n(C)c(=O)n(C)c2=O)CC1 | -9.11%
35 | COc1ccc2c(c1O)-c1cccc3c1[C@@H](C2)N(C)CC3 | -0.63%
36 | Cc1ccc2c(c1)C1CN(C)CCC1N2C(=O)Cn1nnc(-c2ccccc2F)n1 (stereo not given) | 3.99%
37 | Cc1cc(C=C2C(=O)NC(=O)NC2=O)c(C)n1-c1ccncc1 | 16.7%
38 | CCC1(C)CC(CCNCc2ccc(N(C)C)cc2)(c2ccc(F)cc2)CCO1 (stereo not given) | 8.31%
39 | O=C(O)C1C2CCC(O2)C1C(=O)O (stereo not given) | -11.8%
40 | COc1ccc(-n2c(-c3ccccc3)nc3ccccc3c2=O)cc1 | -0.77%
41 | Cc1ccc(-n2c(C)cc(/C=C3\C(=O)NC(=O)N(C)C3=O)c2C)cc1C | 78.5% (active)
42 | CC1(C)Cc2c(C#N)c(N3CCNCC3)nc(-c3ccco3)c2CS1 | 3.49%
43 | O=C(COC(=O)c1ccccc1)Nc1ccc(Cl)cc1C(=O)c1ccccc1 | 80.1% (active)
44 | O=C(O)COc1ccccc1/C=C1\C(=O)NC(=O)N(CCC2=CCCCC2)C1=O | -7.81%
45 | CCOC(=O)c1ncn2c1[C@@H]1CCCN1C(=O)c1cc(OC)ccc1-2 | -1.91%
